# Screening results from PubChem BioAssay.
# NPC1 prom act: activators of NPC1 promoter; Potency, µM (titrated, usually from 9.22 µM), without a hit: at the top dose activation, hits mostly activators; actives 2.4% (n = 320,000); AID 485313; Huh7 NPC1 promoter luciferase reporter, 24 h; further: % of control where 0% means no effect; nearly all actives have a fitted effect of over 60% in size
#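 NPC1 promoter–luciferase Huh7 cells; 24 h compound; luminescence.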
# Rab9 prom act: activators of Rab9 promoter. Huh7 Rab9 promoter-luciferase reporter, luminescence, 24 h. AID 485297. actives 2.8% (n = 320,000). Potency, µM (highest dose often 9.22 µM), inactives show top-dose activation, negative = inhibition, most hits filed as activators; further: % of control where 0% means no effect; nearly all actives have a fitted effect of over 60% in size
#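 Luminescence read-out: Huh7 cells stably expressing Rab9-luciferase, treated 24 h with compound at 37 °C, then lysed with luciferase reagent for 10 min at ambient before reading.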
# SMN2 splice enh: increases expression of the SMN2 splice variant; Potency, µM (doses to about 46.1 µM), inactives show at the top dose activity change, positive = activation, actives largely listed as activators; AID 1458; HEK293 SMN2-luciferase splicing reporter, luminescence, 30-36 h; actives 2.8% (n = 210,000); further: % of control where 0% means no effect; nearly all actives have a fitted effect of over 55% in size
#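 HEK293 cells carry an SMN2 minigene-luciferase reporter in which exon 7 inclusion puts luciferase in frame. Cells were seeded at 2000 cells/well, attached for 10-12 hours, then exposed to compounds for 30-36 hours at 37C before ONE-Glo luminescence.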
# FLuc counter: counter-screen for miR-21 project: firefly luciferase inhibitors or activators. purified FLuc, Km substrates, luminescence inhibition. actives 6.9% (n = 360,000). Potency, µM (top dose mostly 57.5 µM), for inactives: at the top dose activity change, negative = inhibition, usual class: inhibitors;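 further: plate controls were vehicle for no effect and reference inhibitor for full effect; nearly all actives have a fitted effect of over 55% in size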
# Target sequence (P08659 whole entry, looked up): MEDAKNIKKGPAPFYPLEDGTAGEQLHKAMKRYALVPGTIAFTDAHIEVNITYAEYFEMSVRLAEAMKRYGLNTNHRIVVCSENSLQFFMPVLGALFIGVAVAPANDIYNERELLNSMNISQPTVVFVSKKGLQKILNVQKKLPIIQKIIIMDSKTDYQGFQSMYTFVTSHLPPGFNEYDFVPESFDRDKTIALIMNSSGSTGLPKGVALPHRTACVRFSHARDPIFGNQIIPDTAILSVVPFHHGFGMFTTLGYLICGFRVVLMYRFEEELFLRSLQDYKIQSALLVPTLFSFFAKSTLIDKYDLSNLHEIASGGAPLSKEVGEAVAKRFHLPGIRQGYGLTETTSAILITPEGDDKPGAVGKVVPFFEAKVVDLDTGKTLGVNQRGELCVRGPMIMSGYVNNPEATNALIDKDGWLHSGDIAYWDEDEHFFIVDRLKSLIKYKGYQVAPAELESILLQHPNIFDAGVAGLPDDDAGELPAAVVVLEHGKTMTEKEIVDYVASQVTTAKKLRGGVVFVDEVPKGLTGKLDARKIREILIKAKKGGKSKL
#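 Purified P. pyralis luciferase (10nM final) with 10uM D-luciferin and 10uM ATP (Km levels) in 50mM Tris acetate pH 7.5, 10mM Mg acetate, 0.01% Tween-20, 0.05% BSA; qHTS 6-point titration, ~60 µM downward; luminescence read.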
# ELG1 genotoxic: genotoxicity induction in ELG1-luciferase HEK293T cells; actives 1.3% (n = 330,000); Potency, µM (highest dose often 46 µM), for inactives: at the top dose activity change, positive = activation, hits mostly activators; HEK293T ELG1-luciferase reporter, luminescence, 16 h; AID 504466; further: % of control where 0% means no effect; nearly all actives have a fitted effect of over 60% in size
#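 HEK293T cells expressing luciferase-tagged ELG1 were exposed to compound or DMSO vehicle for 16 hr at 37 °C and 5% CO2. Luciferase activity was then measured with ONE-Glo after 30 min at room temperature.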
# Active calls of the source: *; u = inconclusive; x = no result shown. Rows were chosen to be rich in hits. Some 7.4% of all compounds tested hit in one or more screens of this group. The call rests on the fitted dose curve; in most records, active means well fitted curve in the direction sought with a large enough effect; inconclusive means small, poorly fitted or top-dose-only effect, or another doubt; inactive means no such curve, though single readings can be large; an effect the other way counts as inactive or inconclusive. Potency means the concentration at half of the fitted maximal effect.
SMILES,NPC1 prom act,Rab9 prom act,SMN2 splice enh,FLuc counter,ELG1 genotoxic
O=C(COC(=O)c1cnccn1)c1ccc(C2CCCCC2)cc1,-1%,2%,x,2.4µM*,0%
COc1ccc(CNC(=O)c2cc(Nc3ccccc3C)nc3ccccc23)cc1,x,x,-3%,u,x
O=C(O)c1ccc(N/N=C/c2cc3cc4c(cc3nc2Cl)OCCO4)cc1,0.28µM*,0.1µM*,x,0.024µM*,1.2µM*
CCN(CC(=O)Nc1ccccc1OC)C(=O)CC1CCCC1,x,x,x,x,-2%
Cn1c(=O)c2ccccc2n(CC(=O)NCCC2=CCCCC2)c1=O,-3%,3%,x,3%,6%
CCCCCCC#Cc1ccc2c(c1)COc1c3ccccc3nn1-2,0.79µM*,0.89µM*,x,u,17%
Cc1ccccc1C(=O)Nc1ccc(N2CCOCC2)nc1,21%,29%,9%,u,16%
Cn1c2ccccc2c(=O)c2cc(C#Cc3cccc(N)c3)ccc21,0%,-1%,x,4.8µM*,u
COc1cccc(NC(=O)Cn2cc(C(=O)c3ccco3)c3ccccc32)c1,x,x,-19%,u,x
O=C(Nc1ccccc1C(=O)O)c1cccc(C(=O)Nc2ccccc2C(=O)O)c1,0%,1%,x,19µM*,-16%
COc1ccccc1NC(=O)Nc1nc(CC(=O)Nc2ccc(N(C)C)cc2)cs1,0%,-2%,x,21µM*,u
COc1ccc(C(=O)Nc2nc3cc4c(cc3s2)OCO4)c(OC)c1,0.79µM*,0.79µM*,x,0.43µM*,u
CC(C)C(NC(=O)c1ccccc1F)C(=O)OCC(=O)c1ccc(F)cc1 (stereo not given),1%,u,-2%,3µM*,7%
Cc1ccc(-n2cc(C(=O)c3ccc(F)cc3)nn2)cc1Cl,0.5µM*,0.5µM*,7.1µM*,0.24µM*,u
CCN(CC)S(=O)(=O)N1CCC(C(=O)NCc2ccco2)CC1,3%,18%,x,-2%,1%
CCOc1cc(C(=O)N=c2sccn2C)cc(Br)c1OC,3%,0%,x,0%,-17%
Cc1oc(-c2ccccc2)cc1C(=O)Nc1ccc(N(C)C)cc1,0%,0%,-30%,13µM*,0%
COc1ccc(N2CCN(c3csc4ccc(Cl)cc4c3=O)CC2)cc1,x,x,x,-20%,x
CC(C)(C)c1ccc(OCCC(=O)OCC(=O)NCc2ccccc2)cc1,0%,-6%,x,19µM*,6%
O=C(NNC(=O)C1CC1)c1cc(=O)[nH]c2ccccc12,x,x,x,x,-2%
Cc1cc(C)c(S(=O)(=O)c2cccc(C(F)(F)F)c2)c(=O)[nH]1,-5%,-1%,x,1%,0%
FCCCOc1ccc(-c2ccnc(-c3ccccc3)n2)cc1,11%,20%,-8%,12µM*,-1%
Cc1cccc2sc(NC(=O)c3ccc(Cl)s3)nc12,2%,21%,-33%,u,7%
O=C(Nc1ccccc1Cl)c1cccc(COc2cc(Cl)ccc2Cl)c1,2.2µM*,4µM*,6.3µM*,u,u
CCOc1ccc(-c2cc(C(=O)O)c3ccccc3n2)cc1,u,1.6µM*,11µM*,0.67µM*,3.3µM*
SMILES,NPC1 prom act,Rab9 prom act,SMN2 splice enh,FLuc counter,ELG1 genotoxic
CCC(=O)CCC(=O)c1ccc2ccccc2c1,u,u,14µM*,15µM*,u
COc1ccc(C)cc1NC(=O)Nc1cccc(OCc2cc(=O)n3ccc(C)cc3n2)c1,x,x,x,2.7µM*,x
CC1CCCCN1C(=O)CSc1nnc(-c2ccco2)o1 (stereo not given),1.8µM*,2µM*,x,15µM*,21µM*
O=c1cc(-c2cc3ccccc3oc2=O)c2ccc(O)cc2o1,x,x,-2%,x,x
COC(=O)c1c(N)sc(C(=O)NCCc2ccccc2)c1C,u,u,x,0.095µM*,0.23µM*
Cc1ccc(/C=N/NC(=O)Cc2cccs2)o1,10%,11%,2%,-9%,-3%
COc1ccccc1NC(=O)[C@@H]1CCCN1S(=O)(=O)c1ccc(Cl)cc1,x,x,x,x,-5%
CC(C)C(=O)Nc1nc(-c2ccc([N+](=O)[O-])cc2)cs1,18%,24%,-21%,u,0%
COc1cccc(NC(=O)c2cccc(C)c2[N+](=O)[O-])c1,10%,u,u,19µM*,u
COc1ccccc1C(=O)Nc1ccccc1SC(=O)c1ccccc1OC,u,u,x,5.4µM*,12µM*
Nc1ccc(-c2cc3ccccc3oc2=O)cc1,-20%,-11%,x,21µM*,4%
Cc1ccc(N=Nc2c(N)[nH]n3c(=O)cc(-c4ccccc4)nc23)cc1,1%,-3%,-74%,9.5µM*,2%
COc1cc(OC)cc(C(=O)NNC(=O)CCC2CCCC2)c1,x,x,x,x,-3%
Cc1c(NC(=O)c2ccc3c(c2)OCO3)cccc1-c1nc2ccccc2o1,-4%,0%,-11%,9.5µM*,-8%
c1ccc2nc3c(nc2c1)[nH]c1ccccc13,3.2µM*,0.89µM*,11µM*,3.8µM*,9.2µM*
O=C(Oc1ccccc1Cl)c1ccc2c(=O)n3c(nc2c1)CCC3,-5%,0%,x,17µM*,u
COc1cccc(C(=O)Nc2ccccc2N2CCCC2)c1,0%,-6%,-18%,3%,-1%
O=C(CSc1nnc(NC(=O)c2cccc(F)c2)s1)NC1CC1,20%,5%,x,15µM*,21%
CNc1sc(C(=O)c2ccccc2F)c(N)c1-c1nc2ccccc2s1,4µM*,4.5µM*,u,8.5µM*,u
Cc1cccc(CNC(=O)CCCN2C(=O)CCn3nc(-c4cccn4C)cc32)c1,x,x,x,-3%,x
CC(CC(=O)NCc1ccco1)S(=O)(=O)c1ccc2c(c1)CCN2C(=O)C1CC1 (stereo not given),-3%,-6%,x,0%,0%
CCc1ccc2oc(-c3cc(N=Cc4cccc(OC)c4O)ccc3O)nc2c1,4.5µM*,4µM*,14µM*,0.43µM*,u
O=C(O)Cc1ccc2oc(-c3cccnc3)nc2c1,3%,22%,24%,u,5%
Cc1cc(C(=O)CN2C(=O)C(=O)N(C3CCCC3)C2=O)c(C)n1-c1ccc(F)cc1,0%,12%,-1%,-17%,-9%
